PubChem BioAssay AID1851 (National Center for Advancing Translational Sciences (NCATS), 2009)
The whole screen tested about 16,000 compounds, of which about 5,700 (36%) were called active. About 24% were inconclusive and are not listed. The list shows a part of the results. Values without a mark were called inactive. Calls come from the whole dose curve; as a rule, active = well fitted curve in the direction sought with a large enough effect; inconclusive = small, poorly fitted or top-dose-only effect, or effect the other way; inactive = no such curve, though single readings can be large or run the other way.

The compounds below were run against Cytochrome P450 1A2 (Homo sapiens) (UniProt P05177) (assay: Cytochrome panel assay with activity outcomes). Conditions: recombinant CYP, pro-luciferin dealkylation, luminescence, p450-cyp1a2; series mostly up to 57.1 µM.
% is set by controls: 0 for no effect and ±100 for the full control effect.

Chain of Cytochrome P450 1A2 (Homo sapiens) (P05177 whole entry, looked up): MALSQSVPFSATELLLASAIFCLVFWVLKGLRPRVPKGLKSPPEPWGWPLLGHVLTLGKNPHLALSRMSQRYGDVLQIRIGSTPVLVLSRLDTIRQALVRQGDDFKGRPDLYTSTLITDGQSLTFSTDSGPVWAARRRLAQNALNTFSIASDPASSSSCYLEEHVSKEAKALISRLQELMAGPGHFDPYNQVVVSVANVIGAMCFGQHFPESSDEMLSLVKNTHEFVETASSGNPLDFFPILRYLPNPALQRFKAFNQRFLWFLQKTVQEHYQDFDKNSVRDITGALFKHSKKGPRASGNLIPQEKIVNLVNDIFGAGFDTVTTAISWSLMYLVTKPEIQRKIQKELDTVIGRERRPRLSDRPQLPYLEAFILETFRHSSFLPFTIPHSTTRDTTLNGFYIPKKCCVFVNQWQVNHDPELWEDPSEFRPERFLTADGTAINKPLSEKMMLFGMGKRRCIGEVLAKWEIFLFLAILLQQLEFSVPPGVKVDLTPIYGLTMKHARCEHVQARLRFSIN

Structure (SMILES)	AC50	activity, negative = inhibition
CCN(CC)CCNC(=O)Cn1nc(-c2ccc(C)cc2)ccc1=O	inactive	–
CCCCOC(=O)c1ccc(O)cc1	0.0794 µM (active)	–
Cc1nn(-c2ccccc2)c(N2CCCCC2)c1/C=N/O	1.58 µM (active)	–
O=C(Nc1cccc(F)c1)N1CC2(CCN(C(=O)c3cc(C(F)(F)F)cc(C(F)(F)F)c3)CC2)C1	inactive	–
N#Cc1ccc(CN2CCCC3(CCN(S(=O)(=O)c4ccccc4)CC3)C2)cc1	inactive	–
CCCn1nc2cc(C(=O)NCc3ccc4c(c3)OCO4)ccc2c1OCC	inactive	–
CCC(=O)[C@@]1(C)[C@H](C)C[C@@H]2[C@@H]3CCC4=CC(=O)C=C[C@@]4(C)[C@H]3[C@H](O)C[C@]21C	inactive	–
COc1ccc(N2C(=O)CC(S/C(N)=N/N=C(\C)c3cccs3)C2=O)cc1 (stereo unspecified)	2.51 µM (active)	–
Cc1ccc(-c2cc(C(=O)NCc3ccco3)c3ccccc3n2)s1	6.31 µM (active)	–
Cc1nn(CC(=O)NCCN2CCOCC2)c(C)c1[N+](=O)[O-]	inactive	–
O[C@H](COc1ccccc1)CN1CCCCC1	–	-3.85% [at 11.4 µM]
COc1ccc(C(=O)Nc2ccc(OCC(F)(F)C(F)F)c(C(F)(F)F)c2)cc1OC	inactive	–
C[C@H](N)C(=O)O	inactive	–
O=P(O)(O)CCP(=O)(c1ccccc1)c1ccccc1	inactive	–
O=C(Nc1nc2ccc(F)cc2s1)C1CCCO1 (stereo unspecified)	4.47 µM (active)	–
Cc1cc(=Nc2ccc3c(c2)c(N)cc(C)[n+]3C)nc(N)n1C	–	-5.28% [at 2.29 µM]
Cc1cccc(NC(=O)c2cc(=O)c3ccccc3o2)n1	2 µM (active)	–
O=C(O)[C@@H](O)[C@@H](O)[C@H](O)[C@H](O)CO	–	-5.55% [at 2.29 µM]
CN(/C=C/C(=O)C(F)(F)F)Cc1ccccc1	inactive	–
Cc1noc(C)c1C(=O)OCC(=O)NC(c1ccccc1)c1ccccc1	inactive	–
COc1ccc(CONS(=O)(=O)c2ccc(NC(C)=O)cc2)cc1Cl	14.1 µM (active)	–
COc1ncc2nc(-c3ccc(Cl)cc3)c(=O)n(C[C@H]3CCCO3)c2n1	0.501 µM (active)	–
O=C(CCc1nc(-c2ccccc2)c(-c2ccccc2)o1)OCc1ccc(Cl)cc1	14.1 µM (active)	–

Structure (SMILES)	AC50	activity, negative = inhibition
CN(C)c1ncc2ncc(=O)n(C3CC3)c2n1	3.16 µM (active)	–
CCCCNC(=O)[C@@H]1Cc2ccccc2N1C(=O)[C@H](N)CC	20 µM (active)	–
CC(C)(C)c1ccc(OCC(=O)NNC(=O)CCc2ccccc2)cc1	inactive	–
COc1cccc(OCC(=O)NN=C2c3ccccc3-c3ccccc32)c1	0.501 µM (active)	–
NNC(=O)CNc1cccc(Br)c1	0.501 µM (active)	–
COc1ccccc1N1CCN(CCCCNC(=O)c2ccc3ccccc3c2)CC1	inactive	–
Cc1c(Cl)c([N+](=O)[O-])nn1Cc1ccc(C(=O)N/N=C\c2cc(Cl)ccc2O)o1	1.58 µM (active)	–
COC(=O)N1CCC2(CC1)CN(c1ccccc1)C2	inactive	–
Cc1cccc(C)c1NC(=O)COc1cccc(/C=N/NC(=O)C(=O)NCc2ccccc2)c1	inactive	–
O=C(OCc1nnc(-c2ccccc2)o1)c1ccc2c(c1)OCCO2	2.51 µM (active)	–
CCS(=O)(=O)c1ccc2c(c1)N(S(C)(=O)=O)CC(C(=O)NCCOC)O2 (stereo unspecified)	inactive	–
CCOC(=O)N1CCC(NC(=O)c2cc(S(=O)(=O)N3CCCC3)cn2C)CC1	inactive	–
CCCCN1C(=O)C(NC(=O)c2cccnc2)(C(F)(F)F)C2=C1CC(C)(C)CC2=O (stereo unspecified)	inactive	–
CC(=O)[C@@H](C)CCO[C@@]1(C)OCC[C@@H]1C	–	-19.3% [at 11.4 µM]
Cc1ccc(NC(=O)CCC(=O)NNS(=O)(=O)c2ccccc2)c(C)c1	inactive	–
COc1ccc(/C=C2\N=C(SC)N(C)C2=O)cc1	1.78 µM (active)	–
COc1ccc(CNC(=O)Nc2cccs2)cc1OC	12.6 µM (active)	–
CC(=O)Nc1ccc([N+](=O)[O-])cn1	17.8 µM (active)	–
O=[N+]([O-])c1ccc(N2CCCC2)cc1NCc1ccccc1	0.794 µM (active)	–
Clc1cccc(C=NC=Nc2cccc(Cl)c2)c1	0.631 µM (active)	–
CC(C)(C)C(=O)NC(c1ccc(Cl)cc1)[C@]1(C)C[C@H]1C1CCCCC1 (stereo partly specified)	inactive	–
C[N+](C)(C)CCOC(N)=O	inactive	–
COC(=O)CN(c1ccc(OC)cc1)S(=O)(=O)c1c(C)noc1C	inactive	–
